# According to PubChem BioAssay AID1508600 (Functional Genomics Laboratory (NCATS/FGL), 2020):
# The campaign covered roughly 53,000 sequences. About 3,700 (7%) were called active. This excerpt belongs to a sample that is enriched for actives. A number with no mark means an inactive call.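 How the source made its calls: active means gene knockdowns whose robust z-score for IL-1 alpha signal is at least 2 or at most -2, so actives lie on both sides; inactive means the rest.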
# Test: Components of the Cytosolic LPS Sensing Pathway: Gene Identification via Genome-wide siRNA Screen;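 further: robust z of the log signal after scaling to non-targeting control siRNA wells of the plate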
# Settings: RAW264.7 macrophages, IL-1a HTRF, actives lie on both sides, screened at 100 nM (by protocol), cells primed 5 h with Pam3CSK4 first
# How it was run: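 Mouse macrophage line RAW264.7 is transfected with siRNA (100 nM final), grown 48h, primed with TLR ligand Pam3CSK4 5 h and given intracellular LipidA 24 h. IL-1a in supernatant is read by HTRF and viability by luminescence.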
row,Sequence,z-score
1,GGUACGAGAACAACUGACUTT against Acot3,0.269
2,GGCUUUACGUGACAAAGAUTT against 4933430I17Rik,0.266
3,GCGCAACUAAAACAGAUUGTT against Eif2ak1,2.2 (active)
4,GACUAUGUGGUCUACUCGUTT against Drd4,2.86 (active)
5,GGCAAGGACUCCAAGGACATT against Wdr45,-1.31
6,ACAUUUAUCACGACCCUUCTT against Olfr777,1.3
7,GGAGACUGUCAGAAAGUUATT against Olfr1164,-0.769
8,GCGAAUUCGAAAGCUAUGATT against Arhgef10,-2.19 (active)
9,GACCCUUUUCACCAAGACATT against Tecr,0.989
10,GGAAAAAAUCAAGAGUGAATT against Fam50a,-0.157
11,GGUCUGUACUUGUUUAGAATT against Vwa3b,0.42
12,GGAUCUGUGAGUUUGUAGCTT against D930030D11Rik,0.585
13,GAAAAGUGCACCAUCAGCCTT against Ly6g5b,-2.27 (active)
14,GGCUUUUUCUACAUGCGCCTT against Olfr1104,-0.236
15,CGCAGAACCCUGGUUUCUATT against Trappc11,-0.232
16,AGCUGCUCUGAGUUAGAAATT against Scd2,0.934
17,GGACUACCUGUGUAUGCUCTT against Dcaf12l1,1.3
18,CCCAGGUUCCGGAGAACAATT against Abcc5,2.14 (active)
19,GGAAAAUCCCUCUUUGGCUTT against Sez6l2,-0.566
20,CCCGAUUACUGGAGUUAAATT against Kbtbd7,2.32 (active)
21,GGCCUAGCAAGGGAUUUUATT against Cep85,-2.02 (active)
22,GCAAAUUUUAUAUGCGACUTT against Glipr1,-0.561

row,Sequence,z-score
1,GGAGAAGGAUGAAGACGGATT against Map1lc3a,0.397
2,GGUCAAGUGUAACAAAGAATT against Bcorl1,-0.417
3,GGUAACGGGACCAACACUUTT against Otop3,1.26
4,GGAGAAGGGCUUUUCUGUUTT against Gbp5,-0.729
5,GGCACAAACUAGAUGCAGATT against Ccdc68,-0.669
6,GGUUUUGAGAAGAUAACUCTT against Zfp236,0.67
7,GGAAAGAAUCCACUUGCAUTT against Xkr5,-1.35
8,CGGCUUCUUAGGAAACUCUTT against Olfr358,-0.369
9,GCUAAGUCGGAGCAGUUUUTT against Clba1,2.07 (active)
10,GCACCUUGUCAACCAUUACTT against Kctd7,0.842
11,CCAAGGAGCAUUCUUUGGUTT against 1700024B05Rik,-0.0487
12,CGGGCUGAUUCAACUGGUGTT against Kif1b,3.64 (active)
13,CAGCUUGUGCUCGAGUAAATT against Gm3579,-1.14
14,GGACAAAGAGAAUGAUGGATT against Cdc25b,-1.68
15,AAUAAAAGUGUCCUCUGUGTT against Olfr242,0.202
16,GGGUCUGCCGUCAUCCAUATT against Acp6,-0.563
17,GGUCUACUCUUCAUAUCGCTT against Rab3d,-0.566
18,GCUUAUGCCAGUCUGUCAUTT against Hax1,-0.206
19,GCGAACUUUUACAUUUCGATT against Gmpr,0.272
20,GGUAAACCUGCCAAUUUUGTT against Ovch2,1.54
21,GGGAAAAUGGCUUAACCGUTT against Siglecg,0.703
22,CGGUAUGAGUAGGAUCUCCTT against Cd83,-0.577

row,Sequence,z-score
1,CCUGAAGAGGAUGAUAUGGTT against Fam221a,0.144
2,GGUGGUUCUCAGCUGUGUATT against Arhgef18,-1.08
3,GGAGAUUUCUUCCAUGGUCTT against Hspa2,0.445
4,GGAGGGAAUAUGCAAAUAGTT against Ftdc2,2.36 (active)
5,CCGAUUUCCACAUCUGUCATT against Fam104a,-2.45 (active)
6,GGAUAUGAACAAUAGCAUATT against Kcna1,2.2 (active)
7,CGCGUAUCUGACCAGGUCATT against Ermard,0.889
8,GGACUGAAGGAUGCCUCAATT against Cngb1,0.78
9,GGGAAAGAUAAAUGUUUCCTT against Gucy1b1,1.89
10,GGAAGGACUAUUUUCUUUCTT against Trak1,1.5
11,GCCCGUAUAGGUAUUGGUCTT against Mpg,2.06 (active)
12,GGCCUAUCUUGUUUAUUUGTT against Tgtp1,-0.316
13,GCGAUCCUCUCUACUUAACTT against Eno4,-1.49
14,GGUCACCACACGAUCUACATT against Slc4a4,3.14 (active)
15,CCUUCGUGUUCACUUUAAGTT against Rpl17,-1.5
16,GGCUCUUCACUCAUGUAUGTT against Olfr703,-0.931
17,CCAUAUAGCCUCAAAAUCGTT against Acat2,-0.395
18,GGAUCCAAGGCAAAGAUGUTT against Fto,1.73
19,GGUGCUACUCCAGAUUGACTT against Tbc1d13,0.63
20,GGUCCCUAGCACUAUUUUUTT against Hes6,1.04
21,CCACCUGAAUCAUUACUCATT against Rdh19,-3.29 (active)
22,GGAGUUGGAUAUUCUAAAATT against B3gntl1,-0.64

row,Sequence,z-score
1,GGUUGUACUUGUUUUUCCUTT against Dtwd1,1.35
2,GGUUUUAAAGCAAUGAGCATT against Olfr995,-1.2
3,CGGCUCUUCAAUAGAGCCUTT against Olfr123,-0.265
4,GGAAGAGUGACUUGUGCAATT against Slc28a2,0.0125
5,GGCAGAAGUGGAAAAACAATT against Tmco1,-0.417
6,GCCUGUCAACUACCCAUAUTT against Ergic3,-1.13
7,GCUCGAUGUGAACUGCUAGTT against Ankrd9,2.12 (active)
8,GGGAGAAUGUUUUUCUUACTT against Vsig8,-0.956
9,GGCCCUGUUGCUAUGUGUUTT against Map1s,2.06 (active)
10,GGAACCACACCAUGUGAAATT against Prdm5,0.828
11,GGUGAUGGAAGUUAGUGUGTT against Bet1,-1.34
12,GGACUUUACAGACACUUUUTT against Kdm1b,-1.57
13,GGAACUGUGUGUCUUCUCCTT against Kcns3,-1.78
14,UGUUGUUUUACCUGUGCCUTT against Gm10283,-1.14
15,CCCUGCUUCGUGUGCUAUUTT against C130074G19Rik,0.499
16,GGCAUGUUCCUCAUAUGCCTT against Lrit1,-2.01 (active)
17,GGGAGAUAUCUUCUCAGUATT against Psmb11,1.5
18,GGUUCUGACAGACAAAAUUTT against Luc7l3,-0.379
19,GCAUCUCUUACUAAGAUUATT against Anxa4,-0.433
20,GGUGGUCUUCAAGUCUGACTT against Cdcp2,1.95
21,GGCCAAGUUCCUUUGCAUATT against Lacc1,0.274
22,GGAGCUCAUGGAAAUCUGUTT against Pfpl,0.446

row,Sequence,z-score
1,GGUUCAAUGCUCCCUUCGATT against Ghrl,0.712
2,CCUCAAAUUAGUGCAGUUATT against Dnah8,0.661
3,CCAGUUUCAGAUCAGAUUATT against Zfp747,0.729
4,GGACAUCCAUCAGUACAGGTT against Hras,0.812
5,GGGCAACUUUGAGUUCGAATT against Dok2,0.294
6,GGACAAAAACAAACAUGAGTT against Vwa3a,-0.665
7,GGGUGUGACGAUUCUCACCTT against Olfr800,0.705
8,GGAGAGUACAGACACUGAGTT against Masp2,-0.22
9,GCUGGAUAGCUAAAAUGAUTT against Gimap5,-0.0294
10,CCUUAACAUGUUUCAUCUATT against Sap30,0.584
11,GGAAAAGGUGACCUGUCUCTT against Slc44a1,-1.77
12,GCUUCCUUCUGCUAGAUGGTT against Oxct2a,-0.409
13,GCUGAGUCCAUGUCUGUUGTT against Coro2a,-0.119
14,GCGAUCACUUUUCAAGUUUTT against Rnf139,0.0177
15,GUUCUAGGCCUCCUGAAGCTT against Dohh,-0.808
16,GGAGAAGGAUUAUACCAGUTT against Rfesd,2.2 (active)
17,GGUGCAAGAUAGUACGAUGTT against Gle1,-0.649
18,CGCUCACUGGUUUUUAAUUTT against Itpripl2,0.694
19,GGCUUGUUUCCAAAAUAGGTT against Rflna,0.327
